In the library only some 12% were active in any assay of this set; here they are far more common.
NS1 function inh = qHTS Assay for Inhibitors of Influenza NS1 Protein Function. Potency, µM (titrated, usually from 46.1 µM), for the others: at the top dose activity, positive = more growth. 270,000 compounds, 0.4% hits. AID 2326, 2010; calls by dose curve; note: actives are rising curves; nearly all actives have a fitted effect of over 50% in size
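Compounds were scored for reversing the slow growth caused by influenza A NS1 in S. cerevisiae, measured by optical density at 600 nm. Assay medium contained 2% galactose at pH 6.0; NS1-free yeast of the same strain were the positive control.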
Pf growth 48h = Primary qHTS for delayed death inhibitors of the malarial parasite plastid, 48 hour incubation | AID 504832, 2011 | Potency, µM (titrated, usually from 28.7 µM), for the others: top-dose activity change, negative = inhibition, actives largely listed as inhibitors | 310,000 compounds, 5.9% hits | P. falciparum luciferase growth in erythrocytes, 48 h; note: % is set by controls: 0 for no effect and ±100 for the full control effect
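Luciferase-expressing P. falciparum in infected erythrocytes (2% hematocrit, 0.1% parasitemia final) in RPMI 1640/0.5% Albumax were exposed to compound for 48 hours at 37 C, 5% CO2; growth read as luminescence.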
SARS PLpro yeast = qHTS of Yeast-based Assay for SARS-CoV PLP; Potency, µM (doses to about 32.9 µM), for the others: top-dose activity, positive = growth rescue, actives largely listed as activators; 330,000 compounds, 0.19% hits; S. cerevisiae expressing SARS-CoV PLpro, growth rescue; calls by dose curve; note: 0% is about no effect; nearly all actives have a fitted effect of over 55% in size
HCV inhibitor = qHTS Assay for Inhibitors of Hepatitis C Virus (HCV) | Potency, µM (highest dose often 41.8 µM), inactives show at the top dose activity change, negative = inhibition, usual class: inhibitors | Huh7.5.1 HCVcc-Cre infection, luciferase reporter, 44 h | 340,000 compounds, 3.4% hits; note: % is set by controls: 0 for no effect and ±100 for the full control effect
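Seed cells (1,000/well) for 4 h; treat with compound and infect with HCVcc-Cre, moi about 0.5. Incubate 44 h, then detect luciferase activity.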
Pf growth 96h = Primary qHTS for delayed death inhibitors of the malarial parasite plastid, 96 hour incubation; Potency, µM (titrated, usually from 28.7 µM), for inactives: at the top dose activity change, negative = inhibition, actives largely listed as inhibitors; 320,000 compounds, 6.9% hits; AID 504834, 2011; P. falciparum luciferase reporter growth, 96 h; note: % is set by controls: 0 for no effect and ±100 for the full control effect
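Luminescence readout: decreased luciferase signal marks inhibited growth of reporter-expressing P. falciparum in infected red cells (2% hematocrit, 0.05% parasitemia final), exposed to compound two generations (96 h, 37 C, 5% CO2).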
AMA1 RON2 block = qHTS for Inhibitors of AMA1-RON; Towards Development of Antimalarial Drug Lead: Primary Screen | AlphaScreen AMA1-biotinylated RON2 peptide binding | 360,000 compounds, 0.2% hits | Potency, µM (highest dose often 58.2 µM), inactives show at the top dose activity change, negative = inhibition, usual class: inhibitors | AID 720542, 2013 | Plasmodium falciparum AMA1 (3D7) - RON2 peptide interaction;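 note: 0% = vehicle wells and -100% = peptide control; nearly all actives have a fitted effect of over 45% in size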
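AMA1 (3D7) with his tag at 25 nM final met compounds first, then biotinylated RON2 peptide at 25 nM; detection used donor plus acceptor beads, 10 µg/mL apiece, read by AlphaScreen after 30 min at room temperature.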
Numbers without * were called inactive; ? = inconclusive; · = not tested or not shown; [ ] = another dose, or the depositor's remark. Unless noted, calls come from the whole dose curve; as a rule, active = well fitted curve in the direction sought with a large enough effect; inconclusive = small, poorly fitted or top-dose-only effect, or another doubt; inactive = no such curve, though single readings can be large; an effect the other way counts as inactive or inconclusive. Potency is the fitted concentration of half-maximal effect.

SMILES	NS1 function inh	Pf growth 48h	SARS PLpro yeast	HCV inhibitor	Pf growth 96h	AMA1 RON2 block
CCC(CC)C(=O)c1c[nH]c(C(=O)NCCc2ccccn2)c1	21%	-1%	6%	6%	?	5%
COc1cc(OC)c2ccc(=O)oc2c1C(CC(=O)N1CCCC1)c1ccc2c(c1)OCO2 (stereo not given)	1%	9.3µM*	0%	3%	?	-5%
CCN1CCN(C(=O)COc2ccc3c(c2)C(=O)CC2(CCN(C(C)=O)CC2)O3)CC1	3%	·	10%	-8%	8.3µM*	6%
O=C(NCC1CCN(c2ccc(S(=O)(=O)N3CCOCC3)cc2)CC1)c1cccc(Cl)c1	13%	·	3%	?	12µM*	-4%
Cc1ccc(NC(=O)C2CCC(CNC(=O)[C@@H]3Cc4ccccc4CN3)CC2)cc1 (stereo not given in full)	-2%	?	-6%	8%	?	6%
CCOc1ccc(CCNC(=O)COC(=O)c2ccc3c(c2)OCCO3)cc1OCC	·	?	4%	-13%	?	-2%
Oc1ccccc1N1CCN(CC(O)COCc2ccccc2Cl)CC1 (stereo not given)	3%	?	0%	3%	?	-2%
CN(C1=C(N2CCCCC2)C(=O)c2ccccc2C1=O)c1ccccc1	-6%	8.3µM*	?	13µM*	·	9.5µM*
O=C(CSc1nnc2ccc(-c3ccc(F)cc3)nn12)N1CCCC1	·	-2%	2%	16%	?	10%
COC(=O)C1=C(c2cccc(OCc3ccccc3)c2)C[C@@H]2CC[C@H]1N2C(=O)NCc1ccc(Cl)cc1	·	8.3µM*	-1%	?	?	-2%
CN(C)c1ccc(-c2nn3c(-c4ccncc4)nnc3s2)cc1	-8%	·	·	·	·	·
O=C(NCc1ccco1)c1ccccc1SCC(=O)N1CCCC1	·	?	1%	1%	-10%	9%
Cc1ccc(-c2cc(-c3ccc(C)cc3)[n+](-c3ccc(C(=O)O)cc3)c(-c3ccc(C)cc3)c2)cc1	·	·	4%	41%	?	14%
c1csc(C2C3=C(Nc4ncnn42)c2ccccc2OC3)c1 (stereo not given)	-5%	?	-3%	7%	13µM*	-11%
CCOc1ccc(/C=N/N2C(C)CCCC2C)cc1OC (stereo not given)	10%	·	-2%	17%	10µM*	-3%
COCCCn1c(SCC(=O)Nc2ccc(C)cc2)nc2ccccc2c1=O	-34%	25%	-1%	4%	25%	-5%
O=C(NCCN1CCCCC1)Nc1cccc(Cl)c1Cl	-11%	31%	-7%	-18%	13µM*	-5%
COc1ccccc1C(CCN(Cc1cccs1)C(C)=O)c1ccco1 (stereo not given)	-66%	7.4µM*	-6%	-14%	13µM*	-23%
CN1OC[C@@H]2COc3ccc4ccccc4c3[C@@H]21	·	13µM*	-5%	2%	90%	-4%
CC(C)C(=O)N1CCN(c2ccccc2NC(=O)c2ccco2)CC1	-2%	4.7µM*	0%	7%	30%	3%
CCOc1ccc(CNS(=O)(=O)c2cc(-c3cc(C)no3)ccc2OC)cc1OC	1%	-5%	17%	-11%	32%	-9%
CN1C2CCC1CC(OC(c1ccccc1)c1ccccc1N)C2 (stereo not given)	-5%	·	·	?	·	-5%
C[C@@H](C(=O)Nc1ccc2ccccc2c1)[C@H]1C[C@]1(C)[C@H](NP(=O)(c1ccccc1)c1ccccc1)c1ccccc1	?	?	5%	5%[8.37 µM]	10µM*	·
COC(=O)C1=C(c2cccc(OCc3ccccc3)c2)C[C@@H]2CC[C@H]1N2C(=O)NCc1ccc(OC)cc1	·	7.4µM*	-2%	22µM*	?	-3%
OC(CN(Cc1ccccc1)Cc1ccccc1)c1ccccc1 (stereo not given)	·	·	·	-9%	·	9%

Assay outcomes: PubChem, National Center for Advancing Translational Sciences (NCATS)
